# PNC assembly inh = High Content Assay for Compounds that inhibit the Assembly of the Perinucleolar Compartment; PC3M PTB-GFP, PNC prevalence imaging, 16 h; stronger effect = lower value; activity change (PNC), negative = inhibition, % at 10 µM; hit rate 3.1% among 140,000; AID 2417, 2010;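 active means readout at or below -70, meaning at least 70% loss of cells showing the perinucleolar compartment, a nuclear body marking cancer cells; inconclusive means readout between -30 and a set limit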;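 further: plate controls were DMSO wells for no effect and camptothecin positive control wells for full effect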
#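 Compounds are pinned in duplicate onto adhered PC3M cells stably expressing GFP-tagged PTB and incubated 16 h at 37 C. Cells are then fixed, nuclei stained with Hoechst, and PNC-positive cells counted.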
# HPGD block = qHTS Assay for Inhibitors of HPGD (15-Hydroxyprostaglandin Dehydrogenase); purified HPGD, NADH fluorescence kinetic, PGE2 substrate; 15-hydroxyprostaglandin dehydrogenase [NAD(+)] (Homo sapiens), P15428; Potency, µM, inactives show at the top dose activity change, negative = inhibition, usual class: inhibitors; hit rate 4.3% among 150,000; AID 894, 2007; further: potency means the concentration at half of the fitted maximal effect
# Target sequence (P15428 whole entry, looked up): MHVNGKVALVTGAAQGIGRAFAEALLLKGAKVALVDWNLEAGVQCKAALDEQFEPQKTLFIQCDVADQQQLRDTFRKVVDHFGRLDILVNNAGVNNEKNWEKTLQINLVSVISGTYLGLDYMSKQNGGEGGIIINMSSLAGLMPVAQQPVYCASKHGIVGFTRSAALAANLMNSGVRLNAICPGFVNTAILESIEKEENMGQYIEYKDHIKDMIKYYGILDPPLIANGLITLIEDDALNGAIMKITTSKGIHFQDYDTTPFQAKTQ
#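 NADH formation kinetics: reaction with 30 uM PGE2 and 1 mM NAD+ (final), 20 nM enzyme, Tris-HCl pH 8 with Tween 20, after 15 min compound preincubation at room temperature. Fluorescence change, last versus first of five reads.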
# ALDH1A1 inh = qHTS Assay for Inhibitors of Aldehyde Dehydrogenase 1 (ALDH1A1). hit rate 7.3% among 220,000. Purified ALDH1A1, NADH fluorescence, propionaldehyde substrate. Potency, µM (highest dose often 75.3 µM), inactives show at the highest dose activity, negative = inhibition, usual class: inhibitors. AID 1030, 2008;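 further: potency means the concentration at half of the fitted maximal effect; plate controls were no enzyme wells and a reference inhibitor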
# Target sequence (P00352 whole entry, looked up): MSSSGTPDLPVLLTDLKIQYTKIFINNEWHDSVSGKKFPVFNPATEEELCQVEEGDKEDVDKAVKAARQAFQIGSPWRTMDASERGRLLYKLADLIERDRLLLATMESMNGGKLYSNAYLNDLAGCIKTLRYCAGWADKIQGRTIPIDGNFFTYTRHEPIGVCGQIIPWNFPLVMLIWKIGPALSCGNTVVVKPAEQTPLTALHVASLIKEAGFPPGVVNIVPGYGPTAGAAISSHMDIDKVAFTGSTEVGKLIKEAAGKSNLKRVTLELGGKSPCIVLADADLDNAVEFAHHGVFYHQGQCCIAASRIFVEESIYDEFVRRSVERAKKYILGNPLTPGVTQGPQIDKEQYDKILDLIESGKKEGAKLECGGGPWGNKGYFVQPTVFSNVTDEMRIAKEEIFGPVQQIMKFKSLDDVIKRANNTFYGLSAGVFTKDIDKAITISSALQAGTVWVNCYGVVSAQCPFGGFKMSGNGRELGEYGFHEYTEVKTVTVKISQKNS
# Luc counter = Counterscreen for Luciferase (Kinase-Glo TM) Inhibition. Luciferin 4-monooxygenase (Photuris pensylvanica), Q27757. Kinase-Glo luciferase, ATP luminescence, 8 min. Potency, µM (top dose mostly 38.3 µM), for inactives: at the highest dose activity change, negative = inhibition, actives largely listed as inhibitors. hit rate 0.28% among 200,000. AID 1379, 2008; active means well fitted inhibition curve with a large enough effect; inconclusive means small, poorly fitted or top-dose-only effect; further: potency means the concentration at half of the fitted maximal effect; nearly all actives have a fitted effect of over 60% in size
#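 Recombinant Kinase-Glo luciferase, 10 uM ATP (linear range), luciferin; imidazole pH 7.2 / KCl / MgCl2 / Tween / BSA buffer; 8 min RT; luminescence.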
# LMNA splice mod = qHTS Assay for Modulators of Lamin A Splicing. HeLa LMNA splicing GFP/RFP minigene ratio, 48 h. Potency, µM (series often up to 46.1 µM), without a hit: at the highest dose ratio change, negative = inhibition, most hits filed as inhibitors. hit rate 0.01% among 200,000; active means well fitted inhibition curve with a large enough effect in the signal ratio, with a control signal flat, not every such curve was filed as active; inconclusive means small, poorly fitted or top-dose-only effect, or effect the other way, or a change in a side signal; the % refers to the signal ratio; further: potency means the concentration at half of the fitted maximal effect
#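 S3 HeLa stable clones carrying a lamin A-EGFP splicing minigene plus DsRed2 were seeded at 600 cells/well in Opti-MEM with 2% FBS, pin-dosed and incubated 48 h at 37°C. Acumen cytometry (488 nm) gave the GFP/RFP total-intensity ratio.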
# Numbers without * were called inactive; ? = inconclusive; nt = no result shown; [ ] = remark or other dose. Only some compounds are listed: those with a hit (about 10% of all), similar ones and a draw of the others. Unless noted, the call rests on the fitted dose curve; in most records, active means well fitted inhibition curve with a large enough effect (not every such curve was filed as active); inconclusive means small, poorly fitted or top-dose-only effect, or another doubt; inactive means no such curve, though single readings can be large or run the other way. Unless noted, on the % scale 0 is the no-effect control and ±100 the full control effect.
SMILES,PNC assembly inh,HPGD block,ALDH1A1 inh,Luc counter,LMNA splice mod
Cc1c(Br)c([N+](=O)[O-])nn1CCCC(=O)Nc1sc2c(c1C(N)=O)CCC(C)C2 (stereo not drawn),?,11µM*,25µM*,1%,-5%
CCCOc1ccc(OC(=O)c2c(-c3ccccc3Cl)noc2C)cc1,nt,nt,nt,nt,-23%[46 µM]
COc1ccccc1/C=C1\NC(=S)N(CC2CCCO2)C1=O (stereo not drawn),-18,28µM*,0.5µM*,-2%,17%
CN(C)c1ccc(C(=C2C=CC(=[N+](C)C)C=C2)c2c(O)c(S(=O)(=O)O)cc3cc(S(=O)(=O)O)ccc23)cc1,nt,-7%,3.5µM*,?,nt
Nc1cc[n+](CC(=O)c2ccc3c(c2)OCCO3)cc1,53,-22%,4%,-2%,?
COc1ccc(NC(=O)Nc2ccccc2C(N)=O)cc1,nt,nt,0%,8.9µM*,nt
COC(=O)c1c(C)[nH]c(O)c1C=Nc1ccc(C(C)C)cc1,47,25µM*,?,-5%,2%
O=C(COC(=O)CNC(=O)C12CC3CC(CC(C3)C1)C2)NC1CCS(=O)(=O)C1 (stereo not drawn),?,-4%,2%,12%,4%
Cc1cccc(CNc2ncnc3ccc(-c4cccnc4)cc23)c1,nt,?,?,-2%,?
S=c1cnc2ccccc2[nH]1,nt,nt,3.2µM*,4%,0%[46 µM]
C[C@@H](C(=O)O)c1cccc(C(=O)c2ccccc2)c1,nt,-7%,-5%[20.9 µM],2%[17.1 µM],-8%
Nc1cc(=O)[nH]c(SC/C=C/c2ccccc2)n1,-28,-6%,-2%,-1%,-4%
COC(=O)Nc1nc(C)c(C(=O)c2ccccc2)s1,?,-18%,-2%,-2%,-24%
CC(/C=N/n1c(-c2ccc(Cl)cc2)n[nH]c1=S)=C\c1ccco1,?,nt,28µM*,nt,?
O=C(NC1CS(=O)(=O)CC1NCc1ccco1)c1ccccc1 (stereo not drawn),-96*,-10%,8%,17%,1%
Cc1ccc(Nc2c(-c3ccc(C)o3)nc3cnccn23)cc1,-29,?,?,-4%,-18%
Cc1ccc2c3c1C(=O)C(=O)N3C(C)(C)CC2C (stereo not drawn),-8,-4%,-1%,-4%,6%
COCCNC(=O)CN(c1ccc(C)cc1)S(=O)(=O)c1ccccc1,39,-5%,10%,-4%,8%
CC(=O)NC1=NC(=O)/C(=C/c2cn(C(C)=O)nc2-c2ccccc2)S1,nt,nt,10µM*,-3%,?
Cc1ccccc1-c1noc(-c2ccccc2C(=O)NCc2ccco2)n1,nt,nt,14µM*,nt,nt
O=C(O)c1ccc(N2CC3CC(C2)c2cccc(=O)n2C3)c(NC(=S)Nc2ccc(Br)cc2)c1 (stereo not drawn),nt,nt,?,-2%,nt
O=C(O)CSc1nc2c(c(=O)[nH]1)CCCC2,17,nt,8%,nt,0%
NC(=O)/C(=N\O)c1ccccc1,27,2%,10%,-1%,0%
O=C1c2cccnc2C(Nc2ccccc2Br)N1Cc1ccco1 (stereo not drawn),nt,nt,25µM*,-7%,nt
CC(C)[C@H](NC(=O)CNC(=O)OC(C)(C)C)C(=O)N[C@H](C=O)C(C)C,nt,nt,-4%,nt,nt
SMILES,PNC assembly inh,HPGD block,ALDH1A1 inh,Luc counter,LMNA splice mod
CCC(C)NC(=O)c1nc2c(nnn2Cc2ccccc2Cl)c(=O)[nH]1 (stereo not drawn),nt,nt,-3%,-3%,?
Cn1cccc1C(=O)N1CCC2(CC1)CCN(c1ccccn1)CC2,nt,-30%,?,-4%,nt
Cc1cc(C)n2c(SCC(=O)Nc3ncc(C(F)(F)F)cc3Cl)nnc2n1,11,-10%,13µM*,23%,2%
Cc1ccccc1CCNC(=O)c1ccc2c(c1)nc1n2CCC(C)C1 (stereo not drawn),nt,nt,nt,nt,9%[46 µM]
N#C/C(=C\c1c(N2CCCCCC2)nc2ccccn2c1=O)C(=O)NCc1ccco1,nt,nt,13µM*,nt,nt
O=C(NNc1ccc(O)cc1)c1ccc(Br)cc1,nt,nt,7.1µM*,-2%,nt
c1cn2cc(-c3ccc4c(c3)OCO4)nc2s1,29,32µM*,8.9µM*,-26%,9%
COc1ccc(OCC(=O)Nc2cccc(C(=O)Nc3ccccc3C(=O)O)c2)cc1,?,?,20µM*,0%,13%
Cc1cccc2c(=O)cc(CSc3ccccc3NC(=O)C(C)(C)C)[nH]c12,nt,nt,nt,nt,-14%[46 µM]
COc1ccc(-n2c(=O)c(CCc3ccccc3)nc3cnc(N(C)C)nc32)cc1,nt,-8%,?,-2%,nt
Cc1ccc(Cl)cc1N1CCN(C(=O)c2cnn(C)c2C2CCN(C(=O)OC(C)(C)C)CC2)CC1,nt,nt,nt,nt,-10%[46 µM]
CCNC(=S)NNC(=O)c1ccccc1Cl,-81*,-5%,16%,3%,16%
COC(=O)C/C=C\[C@@H](C)[C@@H](/C=N\O[C@@H](C)CN1CCCCc2nc(C)c(C)cc21)NS(=O)(=O)c1ccc(C)cc1,nt,nt,13%[13.5 µM],nt,nt
CNC(=O)c1c(NC(=O)c2ccc(S(=O)(=O)N3CCCC(C)C3)cc2)sc2c1CCC2 (stereo not drawn),nt,nt,nt,nt,18%[46 µM]
Cc1ccc(NC(=O)N/C=C/c2ccco2)cc1,-9,-26%,7.9µM*,3%,-2%
COc1ccc2c(C=O)c[nH]c2c1,?,-12%,6.3µM*,-4%,-12%
Cc1ccc(-c2csc(NC(=O)C3CCN(S(=O)(=O)c4cccs4)CC3)n2)cc1,1,-1%,0%,10%,?
O=C(CN1CCSCC1)N/N=C/c1ccc(F)c(F)c1,-113*,-9%,?,1%,9%
CCCOc1cccc(C(=O)O)c1,?,-4%,5%,4%,7%
CO[C@H]1[C@@H](OC(N)=O)[C@H](O)[C@@H](Oc2ccc3c(O)c(NC(=O)c4ccc(O)c(CC=C(C)C)c4)c(=O)oc3c2C)OC1(C)C,nt,1%,0%[20.9 µM],-1%[17.1 µM],?
Cc1ccc2c(c1)N[C@H](c1ccc(C(=O)O)cc1)c1cccn1-2,nt,?,?,-6%[7.66 µM],nt
Cc1ccc(SCc2noc(C(=O)NC(C)C)c2C(=O)O)cc1C,-1,-14%,?,1%,?
N#Cc1c(-c2cccs2)nc(SCc2ccc(Cl)cc2)[nH]c1=O,nt,nt,6%,-2%,nt
CN(Cc1cnn(C)c1)C(=O)c1sc2cccc(Cl)c2c1Cl,10,28µM*,?,-3%,?
NC(=O)C1CCN(S(=O)(=O)c2cc3c(cc2Cl)NC(=O)CO3)CC1,nt,nt,nt,nt,6%[46 µM]
Cc1cc(C)nc(NC(=O)C(c2ccccc2)c2ccccc2)c1,35,-1%,14µM*,1%,-1%
O=c1nc2n(c3c4c(sc13)CCC4)CCC2,23,-20%,18µM*,-9%,0%
COc1ccc2[nH]cc(CCNc3ncncc3-c3cccc(C#N)c3)c2c1,nt,nt,-2%,nt,-16%
